Test results published in PubChem BioAssay AID1159580 (chemical genetic matrix, 2015).
Among all 5,500 compounds or so, about 2,000 (36%) were called active. Inconclusive results (about 18%) are left out. No stated cut-off is given here; in the data, active means normalized growth mostly below about 0.91 (no sharp cut-off); inconclusive means no clear call, values can overlap the other calls; inactive means mostly above about 0.92. The list shows a part of the results.

Experiment: chemical genetic growth profiling, strain panel (AID 1159580);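 further: tested at 20 µM; growth read once vehicle control cultures reached saturation at 30 °C; 1 = growth at the plate median or of vehicle wells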
Conditions: growth OD
[1] = S. cerevisiae deletion strains, locus YHR030C, strain SLT2, stronger effect = lower value
[2] = S. cerevisiae deletion strains, locus YHR079C, strain IRE1, stronger effect = lower value
[3] = S. cerevisiae deletion strains, locus YJL095W, strain BCK1, stronger effect = lower value
[4] = S. cerevisiae deletion strains, locus YJR066W, strain TOR1, stronger effect = lower value
[5] = S. cerevisiae deletion strains, locus YLR113W, strain HOG1, stronger effect = lower value
[6] = S. cerevisiae deletion strains, locus YNL183C, strain NPR1, stronger effect = lower value
[7] = S. cerevisiae deletion strains, locus YOR231W, strain MKK1, stronger effect = lower value
[8] = S. cerevisiae deletion strains, locus YPL256C, strain CLN2, stronger effect = lower value
[9] = S. cerevisiae deletion strains, locus YAL013W, strain DEP1, stronger effect = lower value
[10] = S. cerevisiae deletion strains, locus YBR229C, strain ROT2, stronger effect = lower value
[11] = S. cerevisiae deletion strains, locus YCL061C, strain MRC1, stronger effect = lower value
[12] = S. cerevisiae deletion strains, locus YDL101C, strain DUN1, stronger effect = lower value
[13] = S. cerevisiae deletion strains, locus YDR150W, strain NUM1, stronger effect = lower value
[14] = S. cerevisiae deletion strains, locus YEL061C, strain CIN8, stronger effect = lower value
[15] = S. cerevisiae deletion strains, locus YGR078C, strain PAC10, stronger effect = lower value
[16] = S. cerevisiae deletion strains, locus YHR087W, strain rtc3, stronger effect = lower value
[17] = S. cerevisiae deletion strains, locus YJR043C, strain POL32, stronger effect = lower value
[18] = S. cerevisiae deletion strains, locus YJR075W, strain HOC1, stronger effect = lower value
[19] = S. cerevisiae deletion strains, locus YLR039C, strain RIC1, stronger effect = lower value
[20] = S. cerevisiae deletion strains, locus YLR058C, strain SHM2 (second series), stronger effect = lower value
[21] = S. cerevisiae deletion strains, locus YLR085C, strain ARP6, stronger effect = lower value
[22] = S. cerevisiae deletion strains, locus YLR262C, strain YPT6, stronger effect = lower value
[23] = S. cerevisiae deletion strains, locus YML094W, strain GIM5, stronger effect = lower value
[24] = S. cerevisiae deletion strains, locus YMR219W, strain ESC1, stronger effect = lower value
[25] = S. cerevisiae deletion strains, locus YMR263W, strain SAP30, stronger effect = lower value
[26] = S. cerevisiae deletion strains, locus YNL153C, strain GIM3, stronger effect = lower value
[27] = S. cerevisiae deletion strains, locus YNL298W, strain CLA4 (second series), stronger effect = lower value
[28] = S. cerevisiae deletion strains, locus YNL322C, strain KRE1, stronger effect = lower value
[29] = S. cerevisiae deletion strains, locus YNR030W, strain Alg12, stronger effect = lower value
[30] = S. cerevisiae deletion strains, locus YPL055C, strain LGE1, stronger effect = lower value
[31] = S. cerevisiae deletion strains, locus YPL241C, strain CIN2, stronger effect = lower value
[32] = S. cerevisiae deletion strains, locus YPR135W, strain CTF4, stronger effect = lower value
[33] = S. cerevisiae deletion strains, locus YAR019C, strain CDC15, stronger effect = lower value
[34] = S. cerevisiae deletion strains, locus YBL105C, strain PKC1, stronger effect = lower value
[35] = S. cerevisiae deletion strains, locus YBR135W, strain CKS1, stronger effect = lower value
[36] = S. cerevisiae deletion strains, locus YBR136W, strain MEC1, stronger effect = lower value
[37] = S. cerevisiae deletion strains, locus YBR160W, strain CDC28, stronger effect = lower value
[38] = S. cerevisiae deletion strains, locus YDL017W, strain CDC7, stronger effect = lower value
[39] = S. cerevisiae deletion strains, locus YDL028C, strain MPS1, stronger effect = lower value
[40] = S. cerevisiae deletion strains, locus YDL108W, strain KIN28, stronger effect = lower value
[41] = S. cerevisiae deletion strains, locus YDL132W, strain cdc53, stronger effect = lower value
[42] = S. cerevisiae deletion strains, locus YDL214C, strain PRR2, stronger effect = lower value
[43] = S. cerevisiae deletion strains, locus YDR052C, strain DBF4, stronger effect = lower value
[44] = S. cerevisiae deletion strains, locus YDR054C, strain cdc34, stronger effect = lower value
[45] = S. cerevisiae deletion strains, locus YDR226W, strain ADK1, stronger effect = lower value
[46] = S. cerevisiae deletion strains, locus YDR477W, strain SNF1, stronger effect = lower value
[47] = S. cerevisiae deletion strains, locus YER123W, strain YCK3, stronger effect = lower value
[48] = S. cerevisiae deletion strains, locus YER133W, strain GLC7, stronger effect = lower value
[49] = S. cerevisiae deletion strains, locus YFL009W, strain cdc4, stronger effect = lower value
[50] = S. cerevisiae deletion strains, locus YFL029C, strain CAK1, stronger effect = lower value
[51] = S. cerevisiae deletion strains, locus YFR003C, strain YPI1, stronger effect = lower value
[52] = S. cerevisiae deletion strains, locus YFR019W, strain FAB1, stronger effect = lower value
[53] = S. cerevisiae deletion strains, locus YFR028C, strain CDC14, stronger effect = lower value
[54] = S. cerevisiae deletion strains, locus YGR040W, strain KSS1, stronger effect = lower value
[55] = S. cerevisiae deletion strains, locus YGR052W, strain FMP48, stronger effect = lower value
[56] = S. cerevisiae deletion strains, locus YGR092W, strain DBF2, stronger effect = lower value
[57] = S. cerevisiae deletion strains, locus YHR082C, strain KSP1, stronger effect = lower value
[58] = S. cerevisiae deletion strains, locus YHR205W, strain SCH9, stronger effect = lower value
[59] = S. cerevisiae deletion strains, locus YIL147C, strain SLN1, stronger effect = lower value
[60] = S. cerevisiae deletion strains, locus YJL128C, strain PBS2, stronger effect = lower value
[61] = S. cerevisiae deletion strains, locus YJL157C, strain FAR1, stronger effect = lower value
[62] = S. cerevisiae deletion strains, locus YJR016C, strain ILV3, stronger effect = lower value
[63] = S. cerevisiae deletion strains, locus YJR066W, strain TOR1 (second series), stronger effect = lower value
[64] = S. cerevisiae deletion strains, locus YKL048C, strain ELM1, stronger effect = lower value
[65] = S. cerevisiae deletion strains, locus YKL067W, strain YNK1, stronger effect = lower value
[66] = S. cerevisiae deletion strains, locus YKL101W, strain HSL1, stronger effect = lower value
[67] = S. cerevisiae deletion strains, locus YKL193C, strain SDS22, stronger effect = lower value
[68] = S. cerevisiae deletion strains, locus YKL203C, strain TOR2, stronger effect = lower value
[69] = S. cerevisiae deletion strains, locus YLR133W, strain CKI1, stronger effect = lower value
[70] = S. cerevisiae deletion strains, locus YLR403W, strain SFP1, stronger effect = lower value
[71] = S. cerevisiae deletion strains, locus YML070W, strain DAK1, stronger effect = lower value
[72] = S. cerevisiae deletion strains, locus YMR001C, strain CDC5, stronger effect = lower value
[73] = S. cerevisiae deletion strains, locus YMR205C, strain PFK2 (second series), stronger effect = lower value
[74] = S. cerevisiae deletion strains, locus YMR277W, strain FCP1, stronger effect = lower value
[75] = S. cerevisiae deletion strains, locus YNL006W, strain LST8, stronger effect = lower value
[76] = S. cerevisiae deletion strains, locus YNL020C, strain ARK1, stronger effect = lower value
[77] = S. cerevisiae deletion strains, locus YNL161W, strain CBK1, stronger effect = lower value
[78] = S. cerevisiae deletion strains, locus YNL207W, strain RIO2, stronger effect = lower value
[79] = S. cerevisiae deletion strains, locus YNL222W, strain SSU72, stronger effect = lower value
[80] = S. cerevisiae deletion strains, locus YNL307C, strain MCK1 (second series), stronger effect = lower value
[81] = S. cerevisiae deletion strains, locus YOL078W, strain AVO1, stronger effect = lower value
[82] = S. cerevisiae deletion strains, locus YOL136C, strain PFK27, stronger effect = lower value
[83] = S. cerevisiae deletion strains, locus YOR061W, strain CKA2, stronger effect = lower value
[84] = S. cerevisiae deletion strains, locus YOR119C, strain RIO1, stronger effect = lower value
[85] = S. cerevisiae deletion strains, locus YOR329C, strain SCD5, stronger effect = lower value
[86] = S. cerevisiae deletion strains, locus YPL031C, strain PHO85, stronger effect = lower value
[87] = S. cerevisiae deletion strains, locus YPL153C, strain RAD53, stronger effect = lower value
[88] = S. cerevisiae deletion strains, locus YPL204W, strain HRR25, stronger effect = lower value
[89] = S. cerevisiae deletion strains, locus YPL209C, strain IPL1, stronger effect = lower value
[90] = S. cerevisiae deletion strains, locus YPR025C, strain CCL1, stronger effect = lower value
[91] = S. cerevisiae deletion strains, locus YPR106W, strain ISR1, stronger effect = lower value
[92] = S. cerevisiae deletion strains, locus YPR111W, strain DBF20, stronger effect = lower value
[93] = S. cerevisiae deletion strains, strain NNK1, stronger effect = lower value
[94] = S. cerevisiae deletion strains, strain TSCII, stronger effect = lower value

Measured: normalized growth

C[n+]1ccccc1/C=N\O
inactive: [1] 0.981 | [2] 0.987 | [3] 0.996 | [4] 0.932 | [5] 0.997 | [6] 0.934 | [7] 1 | [8] 0.974

CN1C(=O)CN=C(c2ccccc2)c2ccccc21
inactive: [9] 1.01 | [10] 0.997 | [11] 0.999 | [12] 0.995 | [13] 0.86 | [14] 1 | [15] 1 | [1] 1.03 | [16] 0.995 | [17] 1.01 | [18] 0.994 | S. cerevisiae deletion strains, locus YKL190W, strain CNB1, stronger effect = lower value 1 | [19] 1.02 | [20] 1.01 | [21] 1.02 | [22] 1.01 | [23] 1 | [24] 1 | [25] 0.981 | S. cerevisiae deletion strains, locus YMR307W, strain GAS1, stronger effect = lower value 1.02 | [26] 1 | [27] 1.01 | [28] 0.991 | [29] 1.02 | [30] 0.854 | [31] 1.05 | [32] 0.979

Cc1cc(SCc2[nH]nc3oc(=O)cc(C)c23)c(Cl)cc1Cl
inactive: [33] 0.979 | [34] 0.993 | [35] 0.984 | [36] 0.987 | [37] 0.986 | [38] 0.988 | [39] 0.991 | [12] 0.989 | [40] 0.98 | [41] 0.987 | [42] 1.01 | [43] 0.981 | [44] 0.983 | [45] 0.972 | [46] 1.01 | [47] 0.993 | [48] 1.03 | [49] 0.984 | [50] 0.979 | [51] 0.994 | [52] 0.995 | [53] 0.99 | [54] 1.01 | [55] 1.03 | [56] 0.973 | [1] 1.1 | [2] 0.992 | [57] 1.13 | [58] 0.968 | [59] 0.979 | [3] 0.947 | [60] 0.933 | [61] 1 | [62] 0.994 | [63] 0.983 | [4] 1.05 | [64] 0.993 | [65] 1.01 | [66] 1.01 | [67] 0.982 | [68] 1.04 | [5] 1 | [69] 0.998 | [70] 0.996 | [71] 1.02 | [72] 0.99 | [73] 1.03 | [74] 0.981 | [75] 0.984 | [76] 0.981 | [77] 1.01 | [6] 1.05 | [78] 0.986 | [79] 0.979 | [80] 0.994 | [81] 0.998 | [82] 1.01 | [83] 0.973 | [84] 1.08 | [7] 0.985 | [85] 0.989 | [86] 0.988 | [87] 0.987 | [88] 0.97 | [89] 0.991 | [8] 1.08 | [90] 0.99 | [91] 1 | [92] 0.974 | [93] 0.985 | [94] 0.98

O=C(O)C1c2ccccc2Oc2ccccc21
inactive: [9] 0.999 | [10] 0.993 | [11] 0.99 | [12] 1 | S. cerevisiae deletion strains, locus YDL134C, strain PPH21, stronger effect = lower value 1 | [13] 0.962 | [14] 0.996 | [15] 0.984 | [1] 0.987 | [16] 0.971 | S. cerevisiae deletion strains, locus YJL187C, strain SWE1, stronger effect = lower value 0.992 | [17] 1 | [18] 0.975 | [19] 0.984 | [20] 0.998 | [21] 0.969 | [22] 1 | [23] 1.03 | [24] 0.989 | [25] 1.01 | S. cerevisiae deletion strains, locus YNL128W, strain TEP1, stronger effect = lower value 1.01 | [26] 0.983 | [27] 0.993 | [28] 0.976 | [29] 1.01 | [30] 0.964 | [31] 0.971 | [32] 1.03 | S. cerevisiae strains, strain wild type, stronger effect = lower value 1.01

O=C(Oc1cc(Cl)c(Cl)cc1Cl)C1c2ccccc2Oc2ccccc21
inactive: [33] 0.953 | [34] 0.943 | [35] 0.944 | [36] 0.937 | [37] 0.94 | [38] 0.937 | [39] 0.943 | [12] 0.945 | [40] 0.941 | [41] 0.934 | [42] 0.95 | [43] 0.96 | [44] 0.927 | [45] 0.963 | [46] 0.912 | [47] 0.961 | [48] 0.982 | [49] 0.933 | [50] 0.95 | [51] 0.941 | [52] 0.996 | [53] 0.949 | [54] 0.907 | [55] 0.924 | [56] 0.655 | [2] 0.829 | [57] 0.976 | [58] 0.924 | [59] 0.936 | [3] 0.862 | [60] 0.887 | [61] 0.979 | [62] 0.945 | [63] 0.865 | [4] 0.93 | [64] 0.883 | [65] 0.951 | [66] 0.9 | [67] 0.958 | [68] 0.958 | [69] 0.981 | [70] 0.957 | [71] 0.962 | [72] 0.951 | [73] 0.971 | [74] 0.96 | [75] 0.945 | [76] 0.986 | [77] 0.94 | [6] 0.884 | [78] 0.925 | [79] 0.942 | [80] 0.9 | [81] 0.959 | [82] 0.976 | [83] 0.995 | [84] 0.988 | [7] 0.856 | [85] 0.943 | [86] 0.903 | [87] 0.904 | [88] 0.867 | [89] 0.938 | [90] 0.939 | [91] 0.931 | [92] 0.901 | [93] 0.927 | [94] 0.944
active: [1] 0.75 | [5] 0.758 | [8] 0.821
